From PubChem BioAssay (NCI)
About 83,000 compounds went through this panel and 20% of them were active in at least one assay; those are over-represented in the sample as a whole.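 Compound tested at a single concentration for 48 hours in 96-well plates; a percent growth value below 10 was scored as active.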 Values without a mark were called inactive. Calls of active or inactive are those of the source.

tested on: NCI-H23 lung; experiment: NCI-60 one-dose screen, 48 h (100 = growth as untreated, 0 = no growth, -100 = all killed); settings: 10 µM unless noted

Point of comparison: `CSC1=Nc2c(c(C)c(-c3ccccc3)n2CCCCl)C2=NC(=O)CN12`, growth 77.6%. Against it:
- Cc1cc(CSc2ccc(Cl)cc2)ccc1N — higher, 99.2%
- CC(=O)C(CO)C(=O)Nc1ccccc1 (centres undefined) — higher, 103%
- Cc1nc2ccccc2c(=O)n1-c1cccc(OCc2cn(-c3cccc(O)c3)nn2)c1 — higher, 95.1%
- CCCCCCCCCCN1CC2CCCCC2C1 (centres undefined) — higher, 82.2%
- CCCCN(CCC)CCCCCCCCCCN1CCCc2ccccc21 — lower, 71.5%
- O=C1C(Cl)=C(Nc2ccc(Nc3ccccc3)c(NC3=C(Cl)C(=O)c4ccccc4C3=O)c2)C(=O)c2ccccc21 — higher, 88.4%
- CN1CCN(Cc2ccc(NC(=O)c3cncc(C#Cc4c(N)ncc5ccc(F)cc45)c3)cc2C(F)(F)F)CC1 — lower, 30.6%
- COc1cccc(CNC(=O)c2cccc(C3CC(=O)c4c(cc(OC)c(OC)c4OC)O3)c2)c1 (centres undefined) — higher, 99.1%
- COC(=O)C1CC(=O)N(C(=O)Nc2ccc(Cl)cc2Cl)C1 (centres undefined) — higher, 98.8%
- O=C(/C=C\c1ccc(NCc2ccc(C(=O)O)cc2)cc1)CCl — higher, 94.3%
- CC1(C)NC(=S)NC1=O — higher, 101%
- COc1ccc(-c2nc(N)n(C(=S)Nc3ccccc3)n2)cc1 — higher, 92.2%
- O=C(O)c1ccc(-c2nn(-c3ccc(C(=O)O)cc3)cc2CNc2ccc(Br)cc2)cc1 — higher, 106%
- CCS(=O)(=O)N[C@@H]1O[C@H](COC(C)=O)C(OC(C)=O)[C@H](OC(C)=O)C1OC(C)=O (some centres undefined) — higher, 102%
- CCC(C)(C)c1ccc(OCCCCCCN2CCN(c3ccc(C)c(Cl)c3)CC2)cc1 — lower, 62.3%
- COc1ccc2cnc(N)c(C#Cc3cc(C(=O)Nc4ccc(CN5CCN(C)CC5)c(C(F)(F)F)c4)cnc3C)c2c1 — lower, 52.3%
- COc1ccc(-c2nc(SCC(C)C)nc(Nc3ccc(C(=O)O)cc3)c2C#N)cc1 — higher, 88.8%
- CCCCCCCCCCCCCCCCC(=O)O.CCCCCCCCCCCCCCCCCC(=O)O.CCCCCCCCCCCCCCCCCC(=O)O.CCCCCCCCCCCCCCCCCC(=O)O.CCCCCCCCCCCCCCCCCC(=O)O.CO[CH-]OC12COC1CC(O)C1(C)C(O)C(OC(C)O)C3=C(C)C(OC(=O)C(O)C([NH-])c4ccccc4)CC(O)(C(OC(=O)c4ccccc4)C21)C3(C)C.[Cu+].[Zn].[Zn].[Zn].[Zn].[Zn] (centres undefined) — lower, 43.6%
- O=C1c2cc([N+](=O)[O-])ccc2-c2cc(Cl)c(NC(=O)C(F)(F)F)cc21 — higher, 95.3%
- CCCNC(=O)Oc1ccc(/C(=C(/C)Cc2ccc(OC)cc2)c2ccc(OCCN3CCCCC3)cc2)cc1 — higher, 90.8%
- CC(=O)CCS(=O)c1ccccc1 (centres undefined) — higher, 98.1%
- N#CC1=C(N2CCOCC2)NC2c3ccccc3Sc3ccccc3N2C1=N (centres undefined) — higher, 99%
- CC(C)(C)OC(=O)N1C/C(=C\c2ccccc2)C(=O)/C(=C/c2ccccc2)C1 — higher, 103%
- N#Cc1ccc(NC2c3ccccc3CC2O)cc1 (centres undefined) — higher, 101%
- CC([C@H]1CCC2C3CCC4C[C@@H](N)CC[C@]4(C)C3CC[C@@]21C)N(C)C (some centres undefined) — lower, 77.1%
- CCN(CC)c1ccc2nc3ccc(N=Nc4ccc(O)cc4)cc3[n+](-c3ccccc3)c2c1 — lower, 63.9%
- CC(C)CSc1nc(-c2ccc(F)cc2)c(C#N)c(N2CCCCC2)n1 — higher, 83.7%
- Cc1ccc(C(=O)Nc2ccc(CN3CCN(C)CC3)c(C(F)(F)F)c2)cc1C#Cc1cnc(N)c2ccc(C#N)cc12 — lower, 48.3%
- CCCCCN1CCN(C(CC(=O)c2ccccc2)C(=O)c2ccccc2)CC1 (centres undefined) — higher, 98.8%
- COc1ccc2cc(C(C)C(=O)Nc3ccc(S(=O)(=O)Nc4cc(C)on4)cc3)ccc2c1 (centres undefined) — higher, 101%
- Oc1ccc([S+](c2ccc(O)cc2)c2ccc(O)cc2)cc1 — higher, 106%
- CCCNC(=O)Oc1ccc(/C(=C(/CC)Cc2ccccc2)c2ccc(OCCN(CC)CC)cc2)cc1 — higher, 83.8%

In the case of `C/C=C(/C)C(=O)OC1C=C(CO)C(=O)C(OC(=O)/C(C)=C\C)C1C(C)C` (centres undefined), the growth is reported as -66.3% (active).
`Cc1ccc(C(=O)Nc2ccc(CN3CCN(C)CC3)c(C(F)(F)F)c2)cc1C#Cc1cncc2ncccc12` was tested, and the growth was -84.3% (active).
In the case of `Cc1ncc(C(=O)Nc2ccc(CN3CCN(C)CC3)c(C(F)(F)F)c2)cc1C#Cc1c(N)ncc2ccccc12`, the growth is reported as -73.1% (active).
`CN1CCN(Cc2ccc(NC(=O)c3ccc(C#Cc4c(N)ncc5ccc(F)cc45)cc3)cc2C(F)(F)F)CC1` was tested, and the growth was -80.4% (active).
In the case of `Cc1ncc(C(=O)Nc2ccc(CN3CCN(C)CC3)c(C(F)(F)F)c2)cc1C#Cc1cnc(NC2CC2)c2ncccc12`, the growth is reported as -70.8% (active).
For `Oc1ccc2ccccc2c1/C=N\Nc1ccccn1`, the growth was 0% (active).
